# Test results as given in PubChem BioAssay.
# The source made the active and inactive calls.
# How the values were obtained:
# [1] = system: Plasmodium falciparum Sir2 (PF13_0152, Sir2A); assay: Plasmodium falciparum Sir2A binding compounds – biochemical, small-molecule microarray, 635 nm fluorescence, primary screen (AID 1098); conditions: fluorescence 635 nm, higher = more signal;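 also: score merges spot fluorescence intensity with its signal-to-noise ratio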
# [2] = probe aDKK1 binding to arrayed compounds – biochemical, biotinylated probe, 635/667 nm fluorescence, primary screen (AID 1099); conditions: small-molecule microarray, higher = more signal;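 also: score merges 667nm spot fluorescence with signal to noise across triplicate slides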
# [3] = probe aCHRDL2 binding to arrayed compounds – biochemical, biotinylated probe, 635/667 nm fluorescence, primary screen (AID 1100); conditions: small-molecule microarray, higher = more signal
# [4] = change in splice reporter luminescence, either direction, cell-based, HEK293, spliceosome inhibition project, primary screen (AID 1101); conditions: HEK293 splicing luciferase reporter, 24 h, higher = more signal, called active from +8 up or from −8 down;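 also: HEK293 cells carrying a splicing-competent luciferase reporter gene; test concentration not given here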
# [5] = molecular target: Fibroblast growth factor 10 (Homo sapiens) (UniProt O15520); assay: compounds binding fibroblast growth factor 10 – biochemical, small-molecule microarray, 635 nm fluorescence, primary screen (AID 1102); conditions: FGF10 binding, fluorescence 635 nm, higher = more signal
# [6] = system: glycogen synthase kinase-3 (GSK3A per assay name; protocol says GSK3B); assay: compounds binding glycogen synthase kinase-3 – biochemical, small-molecule microarray, 635 nm fluorescence, GSK3A, primary screen (AID 1103); conditions: fluorescence 635 nm, higher = more signal; also: the record names both GSK3A and GSK3B
# [7] = molecular target: Epidermal growth factor receptor (Homo sapiens) (UniProt P00533); assay: compounds binding epidermal growth factor receptor – biochemical, small-molecule microarray, 635 nm fluorescence, primary screen (AID 1104); conditions: EGFR binding, higher = more signal;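 also: score merges 667 nm emission intensity with spot signal to noise over triplicate slides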
# [8] = molecular target: Follistatin-related protein 3 (Homo sapiens) (UniProt O95633); assay: compounds binding follistatin-related protein 3 – biochemical, small-molecule microarray, 635 nm fluorescence, primary screen (AID 1105); conditions: FSTL3 binding, higher = more signal;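 also: score merges emission near 667 nm and signal to noise per printed spot across three slides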
# [9] = molecular target: Dickkopf-related protein 1 (Homo sapiens) (UniProt O94907); assay: small molecules binding DKK1 protein – biochemical, small-molecule microarray, 635 nm fluorescence scan, primary screen (AID 1106); conditions: higher = more signal;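 also: score merges emission near 667 nm with signal to noise over three replicate slides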
# [10] = system: Inhibin beta A chain (activin A); assay: small molecules binding activin A – biochemical, small-molecule microarray, 635 nm fluorescence scan, primary screen (AID 1107); conditions: INHBA, higher = more signal;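 also: mouse activin A protein probed at 4.33 µg/mL on printed slides; score merges bound-protein fluorescence near 667 nm with spot signal-to-noise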
# [11] = system: Human papillomavirus type 1a protein E7 (residues 44-93); assay: small molecules binding HPV E7 44-93 – biochemical, small-molecule microarray, residues 44-93, 635 nm fluorescence, primary screen (AID 1108); conditions: fluorescence 635 nm, higher = more signal;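 also: E7 fragment applied at 1 µg/mL in TBST for 1 h at 4 C; score combines spot fluorescence with its signal to noise ratio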
# [12] = hepatitis C replication reporter changes, two-sided – Huh7 cells, luciferase reporter, HCV replication inhibitor project, primary screen (AID 1109); conditions: Huh7 HCV replicon luciferase reporter, 48 h; higher = more signal;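 also: huh7 hepatoma cells harbouring a luciferase neomycin HCV replicon reporter; luciferase luminescence as measure of HCV replicon replication; test concentration not given here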
# [13] = molecular target: Left-right determination factor 2 (Homo sapiens) (UniProt O00292); assay: small molecules binding LEFTY2 protein – biochemical, small-molecule microarray, 635 nm fluorescence scan, primary screen (AID 1110); conditions: higher = more signal
# [14] = molecular target: Calmodulin-1 (Homo sapiens) (UniProt P0DP23); assay: small molecules binding calmodulin-1 with EGTA – biochemical, small-molecule microarray, Cy5-labelled CALM1, profiling panel (AID 1111); conditions: Cy5-CALM1 binding fluorescence, higher = more signal;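 also: labelled calmodulin applied in Tris saline Tween buffer holding calcium plus EGTA and DTT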
# [15] = molecular target: Calmodulin-1 (Homo sapiens) (UniProt P0DP23); assay: small molecules binding Ca-loaded calmodulin-1 – biochemical, small-molecule microarray, Cy5-labelled CALM1, plus calcium, artefact control for SMM control-protein annotation, profiling panel (AID 1112); conditions: Cy5-CALM1 binding fluorescence, higher = more signal;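 also: score merges spot fluorescence with signal to noise from triplicate slides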
# [16] = probe aWnt5a binding to arrayed compounds – biochemical, biotinylated probe, 635/667 nm fluorescence, primary screen (AID 1113); conditions: small-molecule microarray, higher = more signal;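 also: score merges 667 nm fluorescence intensity with signal-to-noise per printed feature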
# [17] = probe aShh binding to arrayed compounds – biochemical, biotinylated probe, 635/667 nm fluorescence, primary screen (AID 1114); conditions: small-molecule microarray, higher = more signal;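 also: probe is biotin-labelled aShh protein from a stem cell growth factor screen; measures binding of labelled protein to compounds printed on the slide; score merges feature fluorescence at 667 nm with signal-to-noise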
# [18] = probe aNog binding to arrayed compounds – biochemical, biotinylated probe, 635/667 nm fluorescence, primary screen (AID 1115); conditions: small-molecule microarray, higher = more signal;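 also: probe is biotinylated aNog protein used at 0.15 µg/mL for 1 h at 4 C; z-score combines 667 nm fluorescence of each spot with its signal to noise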
# [19] = molecular target: Torsin-1A-interacting protein 1 (Homo sapiens) (UniProt Q5JTV8); assay: compound microarray binding of lysate hLAP1 – cell lysate, small-molecule microarray, COS7 lysate, 635/667 nm fluorescence, primary screen (AID 1116); conditions: 635 nm fluorescence, higher = more signal
# [20] = molecular target: Alpha-bungarotoxin (Bungarus multicinctus) (UniProt P60615); assay: compounds binding labelled alpha-BTX control protein – biochemical, small-molecule microarray, Alexa647 label, 635/667 nm fluorescence, artefact control for SMM control protein annotation, profiling panel (AID 1117); conditions: alpha-BTX-A647 binding fluorescence, higher = more signal
# Alpha-bungarotoxin (Bungarus multicinctus), sequence (P60615 whole entry, looked up): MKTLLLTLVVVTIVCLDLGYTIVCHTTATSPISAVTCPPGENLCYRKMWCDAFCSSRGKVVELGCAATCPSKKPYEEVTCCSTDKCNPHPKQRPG
# Epidermal growth factor receptor (Homo sapiens), sequence (P00533 whole entry, looked up): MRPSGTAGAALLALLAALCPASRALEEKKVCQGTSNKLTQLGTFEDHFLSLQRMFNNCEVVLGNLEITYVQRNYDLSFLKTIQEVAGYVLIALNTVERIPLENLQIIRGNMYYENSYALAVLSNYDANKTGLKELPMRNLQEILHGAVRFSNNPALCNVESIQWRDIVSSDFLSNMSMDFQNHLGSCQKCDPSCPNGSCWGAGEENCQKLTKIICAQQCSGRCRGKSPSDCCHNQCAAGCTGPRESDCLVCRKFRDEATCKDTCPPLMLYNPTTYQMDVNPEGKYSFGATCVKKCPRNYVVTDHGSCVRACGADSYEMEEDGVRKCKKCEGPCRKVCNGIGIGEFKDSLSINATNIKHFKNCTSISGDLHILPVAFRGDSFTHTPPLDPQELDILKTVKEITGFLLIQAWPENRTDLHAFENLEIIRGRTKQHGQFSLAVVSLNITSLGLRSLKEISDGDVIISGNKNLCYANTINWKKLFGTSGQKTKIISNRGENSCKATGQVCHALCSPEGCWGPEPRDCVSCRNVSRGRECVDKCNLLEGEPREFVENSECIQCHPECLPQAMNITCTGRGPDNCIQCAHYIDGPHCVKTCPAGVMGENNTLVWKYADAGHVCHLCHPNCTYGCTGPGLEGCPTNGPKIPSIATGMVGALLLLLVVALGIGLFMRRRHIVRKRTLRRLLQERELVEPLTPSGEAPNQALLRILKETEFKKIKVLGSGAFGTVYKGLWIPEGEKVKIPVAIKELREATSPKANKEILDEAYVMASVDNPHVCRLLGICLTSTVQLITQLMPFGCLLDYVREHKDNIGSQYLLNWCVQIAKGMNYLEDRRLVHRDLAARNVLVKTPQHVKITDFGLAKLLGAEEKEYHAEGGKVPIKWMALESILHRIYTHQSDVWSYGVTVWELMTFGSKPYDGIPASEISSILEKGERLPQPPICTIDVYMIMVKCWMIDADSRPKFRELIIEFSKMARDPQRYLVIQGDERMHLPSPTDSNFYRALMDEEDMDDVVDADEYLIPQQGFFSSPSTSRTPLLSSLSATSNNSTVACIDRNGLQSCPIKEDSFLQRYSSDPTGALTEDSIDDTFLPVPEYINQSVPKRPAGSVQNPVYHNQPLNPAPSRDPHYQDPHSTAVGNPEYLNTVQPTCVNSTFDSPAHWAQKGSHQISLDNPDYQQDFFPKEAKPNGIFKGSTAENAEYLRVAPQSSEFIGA
# Dickkopf-related protein 1 (Homo sapiens), sequence (O94907 whole entry, looked up): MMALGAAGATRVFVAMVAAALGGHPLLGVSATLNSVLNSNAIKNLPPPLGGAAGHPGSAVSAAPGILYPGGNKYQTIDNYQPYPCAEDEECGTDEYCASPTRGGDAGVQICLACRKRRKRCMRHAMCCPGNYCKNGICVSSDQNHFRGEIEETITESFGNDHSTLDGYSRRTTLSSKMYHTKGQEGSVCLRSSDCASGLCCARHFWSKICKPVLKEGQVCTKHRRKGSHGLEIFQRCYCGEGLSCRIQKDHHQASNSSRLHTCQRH
# Fibroblast growth factor 10 (Homo sapiens), sequence (O15520 whole entry, looked up): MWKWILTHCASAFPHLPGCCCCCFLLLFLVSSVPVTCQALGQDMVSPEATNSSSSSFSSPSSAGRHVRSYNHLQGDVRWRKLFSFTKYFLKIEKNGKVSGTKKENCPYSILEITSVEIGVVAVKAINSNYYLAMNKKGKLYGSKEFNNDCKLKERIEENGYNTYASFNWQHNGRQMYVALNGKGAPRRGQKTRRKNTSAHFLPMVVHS
# Follistatin-related protein 3 (Homo sapiens), sequence (O95633 whole entry, looked up): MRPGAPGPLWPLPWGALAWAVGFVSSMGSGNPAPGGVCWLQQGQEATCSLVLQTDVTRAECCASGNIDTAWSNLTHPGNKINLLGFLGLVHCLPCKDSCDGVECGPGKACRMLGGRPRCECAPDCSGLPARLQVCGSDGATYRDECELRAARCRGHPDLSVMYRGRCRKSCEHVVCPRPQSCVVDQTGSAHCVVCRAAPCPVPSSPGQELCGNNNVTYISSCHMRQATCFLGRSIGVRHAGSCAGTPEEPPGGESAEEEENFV
# Left-right determination factor 2 (Homo sapiens), sequence (O00292 whole entry, looked up): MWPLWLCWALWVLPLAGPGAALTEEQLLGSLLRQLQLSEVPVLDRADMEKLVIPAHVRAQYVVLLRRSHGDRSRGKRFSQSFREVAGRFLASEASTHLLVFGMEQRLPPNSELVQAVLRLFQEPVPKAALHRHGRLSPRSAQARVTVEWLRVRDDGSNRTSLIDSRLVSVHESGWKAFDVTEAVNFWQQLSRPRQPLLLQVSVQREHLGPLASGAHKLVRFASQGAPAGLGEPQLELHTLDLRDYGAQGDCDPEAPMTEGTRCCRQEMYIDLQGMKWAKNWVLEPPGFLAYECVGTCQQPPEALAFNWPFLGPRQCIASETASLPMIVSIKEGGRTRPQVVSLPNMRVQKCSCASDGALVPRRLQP
# Torsin-1A-interacting protein 1 (Homo sapiens), sequence (Q5JTV8 whole entry, looked up): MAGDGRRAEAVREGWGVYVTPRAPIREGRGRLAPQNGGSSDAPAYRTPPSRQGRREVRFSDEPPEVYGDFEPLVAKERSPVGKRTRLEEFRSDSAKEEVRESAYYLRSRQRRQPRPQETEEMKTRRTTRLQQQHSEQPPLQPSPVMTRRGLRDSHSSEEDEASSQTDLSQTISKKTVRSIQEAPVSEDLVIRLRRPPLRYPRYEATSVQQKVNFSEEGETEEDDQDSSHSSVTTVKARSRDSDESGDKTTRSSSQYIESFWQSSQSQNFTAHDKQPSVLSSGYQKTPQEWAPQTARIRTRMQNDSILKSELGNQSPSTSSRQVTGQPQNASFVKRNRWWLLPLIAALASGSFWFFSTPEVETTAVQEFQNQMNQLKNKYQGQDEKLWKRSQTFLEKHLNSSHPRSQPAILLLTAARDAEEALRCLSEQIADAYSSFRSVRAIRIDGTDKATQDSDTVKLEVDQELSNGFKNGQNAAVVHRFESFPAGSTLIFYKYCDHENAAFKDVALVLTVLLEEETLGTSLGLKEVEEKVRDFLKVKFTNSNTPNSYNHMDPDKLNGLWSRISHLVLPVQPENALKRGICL
Compound,composite z-score [1],composite z-score [2],composite z-score [3],z-score [4],composite z-score [5],composite z-score [6],composite z-score [7],composite z-score [8],composite z-score [9],composite z-score [10],composite z-score [11],z-score [12],composite z-score [13],composite z-score [14],composite z-score [15],composite z-score [16],composite z-score [17],composite z-score [18],composite z-score [19],composite z-score [20]
CO[C@H]1COC(=O)CCC[C@@H](C)[C@H](OC)COC(=O)[C@@H](C)NC(=O)CC=C[C@@H]1C,1.69,-0.502,-1.14,-1.15 (inactive),0.313,0.97,1.2,0.938,1.57,1.21,-1.44,-1.29,1.19,-0.654,-1.61,-0.117,0.0483,-0.0684,0.992,-0.314
COC(=O)[C@H]1[C@@H](O)[C@@]2(O)c3ccccc3O[C@@]2(c2ccccc2)[C@@H]1c1ccccc1,-0.125,-0.12,-0.535,0.217 (inactive),0.0746,-0.0393,0.396,-0.134,0.384,-0.011,-0.673,-0.1,0.401,-0.449,-0.336,-0.156,0.0815,-0.136,0.096,-0.516
CCCNC(=O)OC[C@H]1O[C@H](CCON=C(C)CCN2CCc3nc(CC)c(CC)cc3C2)C=C[C@@H]1Oc1ccc(OC)cc1,0.865,-0.231,-0.163,-1.02 (inactive),-0.423,-0.687,0.159,0.125,0.192,0.886,-0.263,-3.27,0.223,-0.254,-0.875,-0.034,-0.154,-0.4,0.345,0.381
CCCNC(=O)OC[C@H]1O[C@H](CCON=Cc2ccc(C(=O)N3[C@H](c4ccc(C)cc4)[C@@H](C)CC[C@H]3C(=O)OC)cc2)C=C[C@@H]1Oc1ccc(OC)cc1,0.463,-0.186,-0.0627,-0.357 (inactive),0.523,0.581,0.417,0.355,0.0399,0.446,0.993,-1.85,0.534,0.263,-0.0711,0.111,-0.493,-0.0234,0.943,0.497
COC(=O)[C@@H]1CC[C@@H](C)[C@H](c2ccc(Br)cc2)N1,0.644,-0.013,-0.0951,-0.203 (inactive),-0.0342,-0.0839,0.185,-0.155,0.133,0.987,-1.2,-0.198,0.445,-0.227,-0.0163,-0.136,-0.226,-0.247,-0.0359,-0.309
Cc1ccc(S(=O)(=O)N[C@@H]2COC(=O)[C@@H](C)COC(=O)CC=C[C@H]2C)cc1,0.154,-0.324,-0.352,0.00914 (inactive),0.424,0.513,0.545,0.66,0.56,0.13,-0.534,0.264,0.449,-0.0682,-0.523,-0.0222,-0.157,-0.0489,0.216,0.293
COC(=O)[C@H](C)NC(=O)CCC1CC(OC(=O)NCc2ccc3c(c2)OCO3)CC2(CCCC(COC(=O)NCc3cccc(C(F)(F)F)c3)O2)O1 (stereo not given in full),1.02,0.114,-0.289,0.562 (inactive),0.818,0.622,0.223,1.14,0.235,-0.0499,0.817,-1.79,1.11,0.601,-0.311,-0.113,0.0756,0.33,0.794,0.446
C[C@@H](c1ccccc1)N1C(=O)[C@H]2[C@H]3[C@H](O)[C@H](O)CC(=NO[C@@H]4O[C@H](CO)[C@@H](O)[C@H](O)[C@H]4O)[C@@H]3CC[C@H]2C1=O,0.256,-0.193,-0.62,0.119 (inactive),0.305,0.495,0.586,0.579,0.393,0.0868,0.292,-0.278,0.576,-0.238,-0.686,-0.0403,-0.19,0.0924,0.526,0.199
COC(=O)CC=C[C@@H](C)[C@@H](C=NO[C@@H](C)c1cc(-c2c(C)cc(C)cc2C)no1)NS(=O)(=O)c1ccc(C)cc1,-0.775,0.437,0.969,-1.4 (inactive),-1.93,-1.46,-1.16,-1.83,-2.26,0.178,-0.707,-1.6,-1.36,-0.3,0.573,-0.202,-0.138,0.0011,-0.436,-0.744
CCOC(=O)[C@H](CC(C)C)NC(=O)CCC1CC(OC(=O)NCc2cccc3ccccc23)CC2(CCCC(COC(=O)NCCc3ccc(Cl)cc3)O2)O1 (stereo not given in full),0.409,-0.0738,-0.406,-1.18 (inactive),0.365,0.355,0.681,0.726,0.323,-0.293,0.529,-0.707,0.486,0.0203,-0.117,-0.191,-0.473,-0.114,0.161,0.557
CCOC(=O)CCN1C(=O)[C@H]2[C@H]3[C@H](O)[C@H](O)CC(=NOCC(C)C)[C@H]3CC[C@H]2C1=O,-0.108,0.16,0.782,0.108 (inactive),-0.147,-0.239,0.214,-0.276,-0.0273,0.617,-0.245,0.453,0.0607,-0.271,-0.26,-0.0346,-0.209,0.0669,0.326,0.797
